Test results: PubChem BioAssay (Tox21)
“And” between values parts separate entries of the source, which are not always exact repeats. Equal entries are not always repeated. Results filed as inconclusive are left out. More than one record can exist for a structure, and the calls need not agree. The source made the active and inactive calls. Unless noted, calls follow the shape of the dose curve; as a rule, active = well fitted curve in the direction sought with a large enough effect in the repeat runs; inconclusive = weak or mixed curves; inactive = no such curve, though single readings can be large; an effect the other way counts as inactive or inconclusive.

What was measured:
[1] = biological target: Thyrotropin receptor (Homo sapiens) (UniProt P16473); assay: qHTS assay to identify small molecule antagonists of the thyroid stimulating hormone receptor (TSHR) signaling pathway (AID 1259385; calls by dose curve; also: nearly all actives have a fitted effect of over 20% in size)
Sequence of Thyrotropin receptor (Homo sapiens) (P16473 whole entry, looked up): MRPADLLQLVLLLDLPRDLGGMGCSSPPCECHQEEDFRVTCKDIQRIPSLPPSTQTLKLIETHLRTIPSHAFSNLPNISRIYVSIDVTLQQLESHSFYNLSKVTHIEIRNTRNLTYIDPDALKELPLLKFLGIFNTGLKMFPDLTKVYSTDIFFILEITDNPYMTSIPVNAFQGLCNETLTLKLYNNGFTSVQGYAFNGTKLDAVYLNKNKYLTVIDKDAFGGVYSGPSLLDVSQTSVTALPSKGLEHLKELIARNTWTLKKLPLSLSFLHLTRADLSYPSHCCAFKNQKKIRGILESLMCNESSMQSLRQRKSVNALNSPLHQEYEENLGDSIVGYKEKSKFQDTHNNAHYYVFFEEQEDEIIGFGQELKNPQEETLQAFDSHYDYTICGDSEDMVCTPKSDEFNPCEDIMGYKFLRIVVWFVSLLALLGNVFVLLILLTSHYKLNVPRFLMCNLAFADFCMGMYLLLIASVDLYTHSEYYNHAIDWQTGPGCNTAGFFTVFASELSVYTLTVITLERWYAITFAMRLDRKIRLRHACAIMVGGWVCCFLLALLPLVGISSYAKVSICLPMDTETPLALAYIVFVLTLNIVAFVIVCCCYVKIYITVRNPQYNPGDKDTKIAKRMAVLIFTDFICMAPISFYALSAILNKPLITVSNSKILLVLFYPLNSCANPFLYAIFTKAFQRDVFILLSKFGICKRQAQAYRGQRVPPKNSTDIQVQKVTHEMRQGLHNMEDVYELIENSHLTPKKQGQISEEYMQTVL
In short: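 TSHR-HEK293 cells were plated and held 18 h at 37C/5% CO2, then given compound plus Ro20-1724 and stimulated with TSH at 1.5 ng/mL final. After 30 min at room temperature, cAMP was detected with cAMP-d2/anti-cAMP-cryptate (1 h) by fluorescence.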

[2] = qHTS assay to identify small molecule agonists of the estrogen receptor alpha (ER-alpha) signaling pathway in the presence of an antagonist - cell viability counter screen (AID 1259386);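 also: cells exposed to compounds for 22 h at 37 °C before the viability read; nearly all actives have a fitted effect of over 30% in size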; also: potency is read from the fitted curve at half-maximal effect; as to activity change, negative = cytotoxicity: series mostly up to about 92 µM
In short: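 ICI-182,780 at 10.0nM final accompanies the compound titration (15 concentrations, 22hr, 37C) on VM7Luc4E2 cells. The CellTiter-Fluor fluorescence readout runs in the same wells as the luciferase assay.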

[3] = biological target: Progesterone receptor (Homo sapiens) (UniProt P06401); assay: qHTS assay to identify small molecule agonists of the progesterone receptor (PR) signaling pathway (AID 1346784; calls by dose curve; also: nearly all actives have a fitted effect of over 30% in size)
Sequence of Progesterone receptor (Homo sapiens) (P06401 whole entry, looked up): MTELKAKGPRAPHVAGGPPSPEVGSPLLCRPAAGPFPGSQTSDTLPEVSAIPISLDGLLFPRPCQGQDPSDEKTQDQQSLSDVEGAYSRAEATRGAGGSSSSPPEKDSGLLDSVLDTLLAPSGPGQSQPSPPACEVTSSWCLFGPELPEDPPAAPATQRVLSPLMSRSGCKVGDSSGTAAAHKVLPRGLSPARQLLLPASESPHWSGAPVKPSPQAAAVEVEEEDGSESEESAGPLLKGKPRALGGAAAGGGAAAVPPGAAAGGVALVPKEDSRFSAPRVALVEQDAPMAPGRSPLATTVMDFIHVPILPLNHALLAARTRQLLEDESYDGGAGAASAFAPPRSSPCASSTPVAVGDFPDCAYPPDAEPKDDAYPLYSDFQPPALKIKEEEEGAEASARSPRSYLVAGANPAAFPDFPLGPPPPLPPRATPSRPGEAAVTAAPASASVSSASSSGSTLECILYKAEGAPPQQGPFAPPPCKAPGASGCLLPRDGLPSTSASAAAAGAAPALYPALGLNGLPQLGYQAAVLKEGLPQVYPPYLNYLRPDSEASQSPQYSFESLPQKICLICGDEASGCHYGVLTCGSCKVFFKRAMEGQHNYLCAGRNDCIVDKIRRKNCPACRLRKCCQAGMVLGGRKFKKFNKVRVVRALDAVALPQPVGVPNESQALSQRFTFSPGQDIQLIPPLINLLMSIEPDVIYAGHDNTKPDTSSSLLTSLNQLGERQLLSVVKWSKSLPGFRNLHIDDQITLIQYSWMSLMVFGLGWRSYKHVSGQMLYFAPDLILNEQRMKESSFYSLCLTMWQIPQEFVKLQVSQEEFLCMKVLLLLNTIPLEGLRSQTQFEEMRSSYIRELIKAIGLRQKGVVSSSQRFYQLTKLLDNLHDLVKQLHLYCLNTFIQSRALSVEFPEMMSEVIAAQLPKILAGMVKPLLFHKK
In short: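 Cells (PR-UAS-bla HEK 293T, GripTite) were plated in assay medium containing 2% charcoal-stripped FBS and incubated 6 hr. Test compounds in DMSO were added for 16 hr at 37C. FRET substrate was then loaded for 2 hr at room temperature before fluorescence reading.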

[4] = biological target: Progesterone receptor (Homo sapiens) (UniProt P06401); assay: qHTS assay to identify small molecule antagonists of the progesterone receptor (PR) signaling pathway (AID 1346795; active = well fitted inhibition curve with a large enough effect in the signal ratio in the repeat runs, not every such curve was filed as active; the % refers to the signal ratio)
In short: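 Antagonist mode: compounds tested against 1 nM (final) promegestone stimulation in HEK293T cells expressing PR-UAS-bla reporter, 16 hr at 37C, 5% CO2; beta-lactamase activity detected via B/G FRET substrate after 2 hr at room temperature.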

[5] = qHTS assay to identify small molecule antagonists of the progesterone receptor (PR) signaling pathway - cell viability counter screen (AID 1346798); also: nearly all actives have a fitted effect of over 50% in size; also: potency is read from the fitted curve at half-maximal effect; as to activity change, negative = cytotoxicity: series mostly up to about 92 µM
In short: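 Counter screen for cytotoxicity: viability of PR-UAS-bla HEK293T cells was measured with CellTiter-Glo luminescence following 16 hr compound exposure in the presence of R5020.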

[6] = qHTS assay to identify small molecule agonists of the progesterone receptor (PR) signaling pathway - cell viability counter screen (AID 1346799; calls by dose curve; also: nearly all actives have a fitted effect of over 45% in size)
In short: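 Cells (PR-UAS-bla HEK293T) are plated at 3,000/well in 2% charcoal-stripped FBS medium, rested 6 hr, dosed and incubated 16 hr at 37C. CellTiter-Glo is then added and luminescence measured after 30 min at room temperature.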

[7] = qHTS assay to identify small molecule antagonists of the TGF-beta/Smad signaling pathway - cell viability counter screen (AID 1346824); also: nearly all actives have a fitted effect of over 50% in size
In short: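 SBE-bla HEK 293T cells were plated overnight at 37 C, then given compounds in DMSO plus TGF-beta1 (added as 0.25 ng/mL solution) for 5 hr. After the bla read, CellTiter-Glo was added to the same wells and luminescence read after 30 min at room temperature.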

[8] = qHTS assay to identify small molecule agonists of the TGF-beta/Smad signaling pathway - cell viability counter screen (AID 1346829); also: top concentration of the series differs between compounds; nearly all actives have a fitted effect of over 45% in size
In short: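 SBE-bla HEK 293T cells plated overnight, compound exposure 5 hr at 37 C. Viability read in the same wells by CellTiter-Glo luminescence after 30 min at room temperature, following the beta-lactamase read.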

[9] = biological target: Thyrotropin-releasing hormone receptor (Homo sapiens) (UniProt P34981); assay: qHTS assay to identify small molecule antagonists of the thyrotropin-releasing hormone receptor (TRHR) signaling pathway (AID 1346877; active = well fitted inhibition curve with a large enough effect in the repeat runs, not every such curve was filed as active; also: series mostly up to about 51 µM)
Sequence of Thyrotropin-releasing hormone receptor (Homo sapiens) (P34981 whole entry, looked up): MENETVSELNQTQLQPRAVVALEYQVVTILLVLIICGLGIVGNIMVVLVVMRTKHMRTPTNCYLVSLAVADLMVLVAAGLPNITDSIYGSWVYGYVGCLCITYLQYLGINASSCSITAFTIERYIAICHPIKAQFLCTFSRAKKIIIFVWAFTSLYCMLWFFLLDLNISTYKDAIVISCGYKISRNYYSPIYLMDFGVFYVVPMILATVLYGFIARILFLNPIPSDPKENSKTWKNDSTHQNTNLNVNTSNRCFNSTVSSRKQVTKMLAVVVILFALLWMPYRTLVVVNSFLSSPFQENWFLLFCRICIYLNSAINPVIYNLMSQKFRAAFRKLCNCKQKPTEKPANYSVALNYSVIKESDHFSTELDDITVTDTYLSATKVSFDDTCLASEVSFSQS
In short: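 Screening used HEK293 cells engineered with TRHR, with a brief 5 min room-temperature compound exposure preceding addition of TRH to 1 nM. The read-out was kinetic calcium-dye fluorescence, concentration-response from 15 doses in triplicate.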

[10] = biological target: Thyrotropin-releasing hormone receptor (Homo sapiens) (UniProt P34981); assay: qHTS assay to identify small molecule agonists of the thyrotropin-releasing hormone receptor (TRHR) signaling pathway (AID 1346891; calls by dose curve; also: potency is read from the fitted curve at half-maximal effect;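 as to activation: HEK293 cells expressing TRHR with calcium dye readout; series mostly up to about 58 µM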)
In short: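 Cells: TRHR-Hek293, seeded and incubated 18 h. Dye loading: 2 h at 37 °C. Compound added from DMSO stock by pin tool. Read-out: kinetic calcium fluorescence over 3 min.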

[11] = Caspase-3/7 induction in HepG2 cells by small molecules, qHTS assay (AID 1346978); also: nearly all actives have a fitted effect of over 15% in size
In short: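 Wild-type HepG2 cells (2,000/well) were settled 5 h at 37 C, 5% CO2, then exposed to compounds in DMSO for 17 h. Caspase-3/7 activity was read by luminescence 30 min after adding Caspase-Glo 3/7 reagent at room temperature.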

[12] = Caspase-3/7 induction in CHO-K1 cells by small molecules, qHTS cell viability counter screen (AID 1346979); also: nearly all actives have a fitted effect of over 35% in size; also: potency is read from the fitted curve at half-maximal effect
In short: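 Cytotoxicity counter screen run in parallel with the caspase-3/7 assay: CHO-K1 cells, 16hr compound treatment at 37C, then CellTiter-Fluor for 1hr before fluorescence reading.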

[13] = Caspase-3/7 induction in CHO-K1 cells by small molecules, qHTS assay (AID 1346980); also: nearly all actives have a fitted effect of over 15% in size; also: potency is read from the fitted curve at half-maximal effect
In short: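 Wild-type cells were seeded at 1,500 per well and settled 5 hr at 37 C, 5% CO2, then exposed to DMSO-dissolved compounds for 17 hr. Caspase-Glo 3/7 reagent was added, and luminescence was read after 30min at room temperature.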

[14] = Caspase-3/7 induction in HepG2 cells by small molecules, qHTS cell viability counter screen (AID 1346981); also: nearly all actives have a fitted effect of over 30% in size; also: potency is read from the fitted curve at half-maximal effect; as to activity change, negative = cytotoxicity: series mostly up to about 92 µM
In short: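 Multiplexed with the caspase-3/7 assay: HepG2 cells, 16 hr compound treatment, CellTiter-Fluor viability detection by fluorescence.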

[15] = biological target: Nuclear receptor subfamily 1 group I member 2 (Homo sapiens) (UniProt O75469); assay: Human pregnane X receptor (PXR) small molecule agonists, qHTS assay (AID 1346982); also: nearly all actives have a fitted effect of over 35% in size
Sequence of Nuclear receptor subfamily 1 group I member 2 (Homo sapiens) (O75469 whole entry, looked up): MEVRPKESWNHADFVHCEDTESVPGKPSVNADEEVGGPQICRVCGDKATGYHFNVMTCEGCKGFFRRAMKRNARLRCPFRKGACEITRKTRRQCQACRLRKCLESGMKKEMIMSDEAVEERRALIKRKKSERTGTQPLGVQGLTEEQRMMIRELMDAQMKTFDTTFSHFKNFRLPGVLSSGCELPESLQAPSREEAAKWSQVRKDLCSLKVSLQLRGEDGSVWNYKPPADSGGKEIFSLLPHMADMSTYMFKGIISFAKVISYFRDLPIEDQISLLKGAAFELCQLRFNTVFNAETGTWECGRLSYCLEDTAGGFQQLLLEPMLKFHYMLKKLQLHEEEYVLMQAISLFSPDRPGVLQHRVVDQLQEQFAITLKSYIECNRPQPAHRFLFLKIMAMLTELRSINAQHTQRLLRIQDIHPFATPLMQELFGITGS
In short: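 We seeded PXR-Luc HepG2 cells in assay medium containing 5% charcoal-stripped FBS, added compounds 5 hr later, incubated 24 hr, and read luminescence with ONE-Glo reagent.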

[16] = qHTS assay to identify small molecule agonists of the TGF-beta/Smad signaling pathway (AID 1346859; active = well fitted activation curve with a large enough effect in the signal ratio in the repeat runs, not every such curve was filed as active; the % refers to the signal ratio; also: series mostly up to about 77 µM)
In short: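 Reporter line: HEK 293T with stably integrated SBE-controlled beta-lactamase. Compound exposure lasts 5 hr at 37 C and 5% CO2; substrate loading follows for 2 hr at room temperature, with emission read at 460 and 530 nm.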

[17] = Human pregnane X receptor (PXR) small molecule agonists, qHTS cell viability counter screen (AID 1346977); also: nearly all actives have a fitted effect of over 50% in size; also: potency is read from the fitted curve at half-maximal effect
In short: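 Cytotoxicity counter screen run in the same wells as the PXR luciferase assay, using PXR-Luc HepG2 cells in charcoal-stripped serum medium. Viability: CellTiter-Fluor fluorescence after 24hr compound treatment.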

[18] = biological target: Nuclear receptor subfamily 1 group I member 2 (Rattus norvegicus) (UniProt Q9R1A7); assay: Rat pregnane X receptor (rPXR) activation by small molecules, qHTS assay (AID 1346983); settings: rPXR luciferase reporter cells, One-Glo luminescence, 24 h; max activation: stronger effect = higher value; also: nearly all actives have a fitted effect of over 20% in size; also: potency is read from the fitted curve at half-maximal effect
Sequence of Nuclear receptor subfamily 1 group I member 2 (Rattus norvegicus) (Q9R1A7 whole entry, looked up): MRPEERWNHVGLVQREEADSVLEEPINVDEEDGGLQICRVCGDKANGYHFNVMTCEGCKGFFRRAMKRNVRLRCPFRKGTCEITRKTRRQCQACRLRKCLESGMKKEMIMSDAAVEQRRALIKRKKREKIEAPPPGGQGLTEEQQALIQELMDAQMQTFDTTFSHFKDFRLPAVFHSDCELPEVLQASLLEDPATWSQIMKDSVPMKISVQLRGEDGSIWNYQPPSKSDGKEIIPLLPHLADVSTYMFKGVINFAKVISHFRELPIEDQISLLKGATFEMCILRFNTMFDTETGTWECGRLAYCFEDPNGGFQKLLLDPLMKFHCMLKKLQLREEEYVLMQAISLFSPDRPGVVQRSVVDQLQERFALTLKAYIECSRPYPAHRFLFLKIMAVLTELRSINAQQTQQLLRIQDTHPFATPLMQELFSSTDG
In short: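 Cell-based rPXR luciferase reporter assay, 2,000 cells per well, rested 5hr at 37 C before compound addition in DMSO, then 24 hr at 37 C. One-Glo reagent was added and luminescence read after 30 min at room temperature.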

[19] = biological target: Nuclear receptor subfamily 1 group I member 2 (Homo sapiens) (UniProt O75469); assay: CYP3A4 induction through human pregnane X receptor (PXR) by small molecules, qHTS assay (AID 1346984); also: nearly all actives have a fitted effect of over 40% in size
In short: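 qHTS, concentration-response format: HepG2 DPX-2 line, PXR/CYP3A4-luc. Exposure 24 h, 37C. Substrate Luciferin-IPA 3uM final, 3 h. Detection One-Glo, 30 min RT.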

[20] = biological target: Nuclear receptor subfamily 1 group I member 2 (Homo sapiens) (UniProt O75469); assay: Human pregnane X receptor (PXR) activation by small molecules, qHTS assay (AID 1346985); also: nearly all actives have a fitted effect of over 40% in size
In short: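 DPX-2 cells (HepG2 co-transfected with a PXR response element and a CYP3A4-promoter luciferase construct) were seeded at 2,000 per well, rested 5 hr at 37C, then exposed to DMSO-dissolved compounds for 24 hr. Activation was read as luciferase luminescence.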
% is scaled to controls: 0 for no effect and ±100 for the full control effect.

C=C(C)C(=O)OCC(CC)(COC(=O)C(=C)C)COC(=O)C(=C)C
inactive: outcome [1] | Potency [2] | Potency [3] | Potency [4] | Potency [5] | Potency [6] | Potency [7] | Potency [8] | outcome [9] | Potency [10] | Potency [11] | Potency [12] | Potency [13] | Potency [14] | Potency [15]

CC(C)NCC(O)COc1cccc2ccccc12 (configuration not stated)
inactive and 43.7 µM (active): Potency [10]
active: Potency [5] 30.9 µM and 27.3 µM
inactive: Potency [2] | Potency [3] | Potency [4] | Potency [7] | Potency [8] | outcome [16] | outcome [9] | Potency [11] | Potency [12] | Potency [13] | Potency [14]

O=C(c1cc(O)c(O)c(O)c1)c1ccc(O)c(O)c1O
inactive: Potency [3] | Potency [4] | Potency [5] | Potency [6] | Potency [7] | Potency [8] | outcome [16] | outcome [9] | Potency [10] | Potency [11] | Potency [13]
active: Potency [2] 34.3 µM and 30.6 µM | Potency [17] 39.8 µM and 61.1 µM | Potency [12] 48.4 µM and 54.5 µM and 29.8 µM | Potency [14] 54.3 µM and 30.6 µM

O=C1N=C(O)CN1/N=C/c1ccc(-c2ccc([N+](=O)[O-])cc2)o1
active: Potency [2] 27.3 µM and 26.6 µM | Potency [12] 54.5 µM and 26.6 µM | Potency [14] 48.6 µM
inactive: Potency [3] | Potency [4] | Potency [5] | Potency [6] | Potency [7] | Potency [8] | Potency [11] | Potency [13] | max activation [18] -4.97%

CCC(=O)O
inactive: Potency [2] | Potency [5] | activity change, negative = cytotoxicity [6] -3.72% [at 19 µM] | Potency [7] | Potency [8] | Potency [11] | Potency [12] | Potency [13] | Potency [14] | Potency [15]

COC(=O)Nc1nc2ccc(Sc3ccccc3)cc2[nH]1
inactive: outcome [1] | Potency [2] | Potency [3] | Potency [5] | Potency [7] | Potency [8] | outcome [16] | outcome [9] | Potency [10] | Potency [11] | Potency [14]
active: Potency [12] 30.6 µM and 10.6 µM | Potency [13] 54.5 µM | Potency [18] 1.26 µM

O=Nc1ccc(O)cc1
inactive: outcome [1] | Potency [5] | Potency [6] | Potency [7] | Potency [8] | outcome [16] | Potency [10] | Potency [11] | Potency [13] | Potency [14] | Potency [15]
47.4 µM (active) and inactive: Potency [2] | Potency [12]

Nc1cc(-c2ccncc2)c[nH]c1=O
inactive: Potency [2] | Potency [3] | Potency [4] | Potency [5] | Potency [6] | Potency [7] | Potency [8] | outcome [9] | Potency [10] | Potency [17] | Potency [11] | Potency [12] | Potency [13] | Potency [14] | max activation [18] -1.94% | outcome [19] | outcome [20]

c1ccc2[nH]cnc2c1
inactive: Potency [2] | Potency [3] | Potency [4] | Potency [6] | Potency [7] | Potency [8] | outcome [16] | Potency [10] | Potency [17] | Potency [11] | Potency [12] | Potency [13] | Potency [14]
